Results reported in the supplement of paper PMC10849652.
About 7,900 targets were measured; listed, in parts, are those with a hit and a random draw of the rest. About 0.6% of all pairs of compound and target were hits. A number with no mark means an inactive call.

Tests used:
Experiment in all cases: log2 fold change, soluble protein after heating vs DMSO (PISA); higher = thermal stabilisation; K562 cells, 10 uM, 30 min; active = over 0.2 and 3.5 SD of the protein, either way, in both replicates (recomputed)
bafetinib = compound: Cc1ccc(NC(=O)c2ccc(CN3CC[C@H](N(C)C)C3)c(C(F)(F)F)c2)cc1Nc1nccc(-c2cncnc2)n1 [bafetinib]
Procedure, shortened: (§1)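 K562 cells at 2×10^6 cells/mL were given 10 μM compound for 30 min. Aliquots then went through 3 min of heating across 48°C-58°C, were pooled, and were extracted in PBS with 0.5% NP-40 at 4°C, and the supernatant after 21,000xg for 90 min was quantified by TMTpro 16plex LC-MS/MS with channel sums equalised. Thermal stability relative to control samples, from duplicates, is given as log2 fold change.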

[1] = compound: Cc1cccc(CC(=O)N2CCc3c2ccc(-c2cn(C)c4ncnc(N)c24)c3F)n1
Procedure, shortened: as §1

nilotinib = compound: Cc1cn(-c2cc(NC(=O)c3ccc(C)c(Nc4nccc(-c5cccnc5)n4)c3)cc(C(F)(F)F)c2)cn1 [nilotinib]
Procedure, shortened: as §1

[2] = compound: Cc1nc(Nc2n[nH]c3c2CN(C(=O)N[C@H](CN(C)C)c2ccccc2)C3(C)C)c2sccc2n1
Procedure, shortened: as §1

dasatinib = compound: Cc1nc(Nc2ncc(C(=O)Nc3c(C)cccc3Cl)s2)cc(N2CCN(CCO)CC2)n1 [dasatinib]
Procedure, shortened: as §1

[3] = compound: Cc1ncc(-c2ccnc(Nc3ccc(S(C)(=O)=O)cc3)n2)n1C(C)C
Procedure, shortened: as §1

[4] = compound: Cn1cc(-c2ccc3c(c2)CCN3C(=O)Cc2cccc(C(F)(F)F)c2)c2c(N)ncnc21
Procedure, shortened: as §1

[5] = compound: Cn1cc(-c2ccc3nnc(C(F)(F)c4ccc5ncccc5c4)n3n2)cn1
Procedure, shortened: as §1

tipifarnib = compound: Cn1cncc1[C@@](N)(c1ccc(Cl)cc1)c1ccc2c(c1)c(-c1cccc(Cl)c1)cc(=O)n2C [tipifarnib]
Procedure, shortened: as §1

mubritinib = compound: FC(F)(F)c1ccc(/C=C/c2nc(COc3ccc(CCCCn4ccnn4)cc3)co2)cc1 [mubritinib]
Procedure, shortened: as §1

[6] = compound: NC(=O)Nc1cc(-c2cccc(F)c2)sc1C(=O)N[C@H]1CCCNC1
Procedure, shortened: as §1

[7] = compound: NC(=O)c1cnc(N[C@@H]2CCCC[C@@H]2N)nc1Nc1cccc(-n2nccn2)c1
Procedure, shortened: as §1

[8] = compound: NC1(c2ccc(-c3nc4ccn5c(=O)[nH]nc5c4cc3-c3ccccc3)cc2)CCC1
Procedure, shortened: as §1

[9] = compound: NCC(=O)Nc1ccc(-n2nc(C(F)(F)F)cc2-c2ccc3c(ccc4ccccc43)c2)cc1
Procedure, shortened: as §1

entinostat = compound: Nc1ccccc1NC(=O)c1ccc(CNC(=O)OCc2cccnc2)cc1 [entinostat]
Procedure, shortened: as §1

vorinostat = compound: O=C(CCCCCCC(=O)Nc1ccccc1)NO [vorinostat]
Procedure, shortened: as §1

citarinostat = compound: O=C(CCCCCCNC(=O)c1cnc(N(c2ccccc2)c2ccccc2Cl)nc1)NO [citarinostat]
Procedure, shortened: as §1

silmitasertib = compound: O=C(O)c1ccc2c(c1)nc(Nc1cccc(Cl)c1)c1ccncc12 [silmitasertib]
Procedure, shortened: as §1

[10] = compound: O=C1NC(=O)C(c2cnc3ccccn23)=C1c1cn2c3c(cc(F)cc13)CN(C(=O)N1CCCCC1)CC2
Procedure, shortened: as §1

[11] = compound: c1cc(OCCN2CCCCC2)cc(-c2n[nH]c3ccc(-c4nnc[nH]4)cc23)c1
Procedure, shortened: as §1

Chain of UniProt O75122 (O75122 whole entry, looked up): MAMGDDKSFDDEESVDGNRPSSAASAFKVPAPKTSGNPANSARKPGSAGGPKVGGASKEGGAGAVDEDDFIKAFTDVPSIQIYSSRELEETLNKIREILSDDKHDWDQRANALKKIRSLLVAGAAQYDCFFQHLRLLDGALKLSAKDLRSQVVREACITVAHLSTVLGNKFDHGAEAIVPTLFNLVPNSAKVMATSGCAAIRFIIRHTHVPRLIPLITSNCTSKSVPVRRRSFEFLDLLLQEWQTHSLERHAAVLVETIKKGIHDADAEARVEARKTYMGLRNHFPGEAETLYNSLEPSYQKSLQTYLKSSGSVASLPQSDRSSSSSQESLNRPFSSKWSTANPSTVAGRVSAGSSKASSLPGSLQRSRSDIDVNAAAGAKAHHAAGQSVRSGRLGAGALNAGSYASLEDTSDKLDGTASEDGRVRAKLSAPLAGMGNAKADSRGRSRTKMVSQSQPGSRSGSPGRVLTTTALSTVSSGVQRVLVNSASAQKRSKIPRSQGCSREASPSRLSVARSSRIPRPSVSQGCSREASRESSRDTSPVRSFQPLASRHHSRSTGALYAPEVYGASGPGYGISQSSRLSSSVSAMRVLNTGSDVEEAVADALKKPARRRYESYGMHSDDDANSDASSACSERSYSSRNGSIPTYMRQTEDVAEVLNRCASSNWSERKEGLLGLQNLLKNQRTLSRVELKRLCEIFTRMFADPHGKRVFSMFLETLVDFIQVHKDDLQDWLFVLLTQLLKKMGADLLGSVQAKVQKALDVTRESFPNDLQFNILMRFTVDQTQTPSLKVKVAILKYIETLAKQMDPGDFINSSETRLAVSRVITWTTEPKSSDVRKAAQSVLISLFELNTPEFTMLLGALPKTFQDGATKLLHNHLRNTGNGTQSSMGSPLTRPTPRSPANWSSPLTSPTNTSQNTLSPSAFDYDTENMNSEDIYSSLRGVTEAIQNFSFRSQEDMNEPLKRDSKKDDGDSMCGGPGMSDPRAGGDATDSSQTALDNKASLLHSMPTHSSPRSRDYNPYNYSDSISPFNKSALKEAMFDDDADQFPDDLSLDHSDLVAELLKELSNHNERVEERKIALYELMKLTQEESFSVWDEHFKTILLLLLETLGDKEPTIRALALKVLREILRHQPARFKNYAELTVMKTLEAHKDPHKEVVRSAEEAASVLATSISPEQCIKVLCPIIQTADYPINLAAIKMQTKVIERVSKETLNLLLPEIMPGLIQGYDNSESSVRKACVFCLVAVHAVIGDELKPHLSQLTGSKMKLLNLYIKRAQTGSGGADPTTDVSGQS
Chain of UniProt P19397 (P19397 whole entry, looked up): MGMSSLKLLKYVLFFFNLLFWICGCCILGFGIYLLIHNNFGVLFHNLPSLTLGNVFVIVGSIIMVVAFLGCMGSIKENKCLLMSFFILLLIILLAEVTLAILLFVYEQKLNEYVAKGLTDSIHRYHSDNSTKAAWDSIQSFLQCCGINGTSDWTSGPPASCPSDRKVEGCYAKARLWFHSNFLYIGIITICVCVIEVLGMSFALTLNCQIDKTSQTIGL
Chain of UniProt P45973 (P45973 whole entry, looked up): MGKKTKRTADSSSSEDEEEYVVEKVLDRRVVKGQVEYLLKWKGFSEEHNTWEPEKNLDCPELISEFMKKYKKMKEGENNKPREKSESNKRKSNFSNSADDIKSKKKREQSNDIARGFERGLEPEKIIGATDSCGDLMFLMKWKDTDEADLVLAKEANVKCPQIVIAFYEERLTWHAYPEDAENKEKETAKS
Chain of UniProt P00915 (P00915 whole entry, looked up): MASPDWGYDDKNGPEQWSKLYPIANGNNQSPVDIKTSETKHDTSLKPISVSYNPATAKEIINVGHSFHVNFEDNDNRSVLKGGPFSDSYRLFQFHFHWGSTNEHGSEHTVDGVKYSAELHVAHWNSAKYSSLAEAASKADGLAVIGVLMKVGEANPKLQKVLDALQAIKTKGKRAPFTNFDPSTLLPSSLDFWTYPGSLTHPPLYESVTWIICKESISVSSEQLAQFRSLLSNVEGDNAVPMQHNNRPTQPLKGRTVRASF
Chain of UniProt Q99627 (Q99627 whole entry, looked up): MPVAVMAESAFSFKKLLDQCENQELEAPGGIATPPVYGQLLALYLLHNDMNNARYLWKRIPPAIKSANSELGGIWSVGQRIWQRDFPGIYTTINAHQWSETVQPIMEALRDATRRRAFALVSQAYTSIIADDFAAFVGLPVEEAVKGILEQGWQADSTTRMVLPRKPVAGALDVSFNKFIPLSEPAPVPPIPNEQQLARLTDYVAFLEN
Chain of UniProt Q8IWY9 (Q8IWY9 whole entry, looked up): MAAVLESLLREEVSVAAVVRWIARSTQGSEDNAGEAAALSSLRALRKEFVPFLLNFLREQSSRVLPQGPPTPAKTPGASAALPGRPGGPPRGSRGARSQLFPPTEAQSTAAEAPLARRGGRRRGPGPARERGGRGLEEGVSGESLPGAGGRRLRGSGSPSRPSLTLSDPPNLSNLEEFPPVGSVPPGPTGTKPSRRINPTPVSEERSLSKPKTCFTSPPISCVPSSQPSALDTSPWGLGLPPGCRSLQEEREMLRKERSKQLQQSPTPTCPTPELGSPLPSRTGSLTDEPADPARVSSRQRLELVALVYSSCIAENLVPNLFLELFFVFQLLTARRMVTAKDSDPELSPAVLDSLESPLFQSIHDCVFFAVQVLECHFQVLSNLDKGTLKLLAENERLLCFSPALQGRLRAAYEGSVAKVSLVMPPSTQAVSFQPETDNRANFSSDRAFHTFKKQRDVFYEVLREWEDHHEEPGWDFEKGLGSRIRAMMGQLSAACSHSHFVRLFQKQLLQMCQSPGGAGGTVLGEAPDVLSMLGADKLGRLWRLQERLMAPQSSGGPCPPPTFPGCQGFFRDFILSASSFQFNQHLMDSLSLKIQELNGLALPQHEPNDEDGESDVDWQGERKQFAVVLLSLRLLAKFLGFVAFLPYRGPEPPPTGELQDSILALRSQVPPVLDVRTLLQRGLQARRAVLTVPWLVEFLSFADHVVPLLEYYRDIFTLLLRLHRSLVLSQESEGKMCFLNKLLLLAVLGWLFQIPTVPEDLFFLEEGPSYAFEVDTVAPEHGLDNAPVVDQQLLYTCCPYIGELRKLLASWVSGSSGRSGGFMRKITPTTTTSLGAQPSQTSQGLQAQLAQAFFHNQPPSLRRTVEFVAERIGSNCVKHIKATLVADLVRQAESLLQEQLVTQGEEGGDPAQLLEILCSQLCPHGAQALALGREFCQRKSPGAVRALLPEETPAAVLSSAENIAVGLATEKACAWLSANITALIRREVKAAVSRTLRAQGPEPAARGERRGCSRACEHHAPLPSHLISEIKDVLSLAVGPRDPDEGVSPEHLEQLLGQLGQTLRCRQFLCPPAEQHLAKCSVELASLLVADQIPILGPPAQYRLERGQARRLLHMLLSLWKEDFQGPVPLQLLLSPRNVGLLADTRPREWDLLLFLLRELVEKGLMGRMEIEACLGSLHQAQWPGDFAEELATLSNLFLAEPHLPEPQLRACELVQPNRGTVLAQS
Chain of UniProt Q86X83 (Q86X83 whole entry, looked up): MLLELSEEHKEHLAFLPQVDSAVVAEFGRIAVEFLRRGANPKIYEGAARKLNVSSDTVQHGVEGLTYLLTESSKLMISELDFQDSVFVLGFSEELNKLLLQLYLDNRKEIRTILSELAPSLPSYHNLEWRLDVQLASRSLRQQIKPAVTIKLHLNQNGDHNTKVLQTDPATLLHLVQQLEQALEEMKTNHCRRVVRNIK
Chain of UniProt O75976 (O75976 whole entry, looked up): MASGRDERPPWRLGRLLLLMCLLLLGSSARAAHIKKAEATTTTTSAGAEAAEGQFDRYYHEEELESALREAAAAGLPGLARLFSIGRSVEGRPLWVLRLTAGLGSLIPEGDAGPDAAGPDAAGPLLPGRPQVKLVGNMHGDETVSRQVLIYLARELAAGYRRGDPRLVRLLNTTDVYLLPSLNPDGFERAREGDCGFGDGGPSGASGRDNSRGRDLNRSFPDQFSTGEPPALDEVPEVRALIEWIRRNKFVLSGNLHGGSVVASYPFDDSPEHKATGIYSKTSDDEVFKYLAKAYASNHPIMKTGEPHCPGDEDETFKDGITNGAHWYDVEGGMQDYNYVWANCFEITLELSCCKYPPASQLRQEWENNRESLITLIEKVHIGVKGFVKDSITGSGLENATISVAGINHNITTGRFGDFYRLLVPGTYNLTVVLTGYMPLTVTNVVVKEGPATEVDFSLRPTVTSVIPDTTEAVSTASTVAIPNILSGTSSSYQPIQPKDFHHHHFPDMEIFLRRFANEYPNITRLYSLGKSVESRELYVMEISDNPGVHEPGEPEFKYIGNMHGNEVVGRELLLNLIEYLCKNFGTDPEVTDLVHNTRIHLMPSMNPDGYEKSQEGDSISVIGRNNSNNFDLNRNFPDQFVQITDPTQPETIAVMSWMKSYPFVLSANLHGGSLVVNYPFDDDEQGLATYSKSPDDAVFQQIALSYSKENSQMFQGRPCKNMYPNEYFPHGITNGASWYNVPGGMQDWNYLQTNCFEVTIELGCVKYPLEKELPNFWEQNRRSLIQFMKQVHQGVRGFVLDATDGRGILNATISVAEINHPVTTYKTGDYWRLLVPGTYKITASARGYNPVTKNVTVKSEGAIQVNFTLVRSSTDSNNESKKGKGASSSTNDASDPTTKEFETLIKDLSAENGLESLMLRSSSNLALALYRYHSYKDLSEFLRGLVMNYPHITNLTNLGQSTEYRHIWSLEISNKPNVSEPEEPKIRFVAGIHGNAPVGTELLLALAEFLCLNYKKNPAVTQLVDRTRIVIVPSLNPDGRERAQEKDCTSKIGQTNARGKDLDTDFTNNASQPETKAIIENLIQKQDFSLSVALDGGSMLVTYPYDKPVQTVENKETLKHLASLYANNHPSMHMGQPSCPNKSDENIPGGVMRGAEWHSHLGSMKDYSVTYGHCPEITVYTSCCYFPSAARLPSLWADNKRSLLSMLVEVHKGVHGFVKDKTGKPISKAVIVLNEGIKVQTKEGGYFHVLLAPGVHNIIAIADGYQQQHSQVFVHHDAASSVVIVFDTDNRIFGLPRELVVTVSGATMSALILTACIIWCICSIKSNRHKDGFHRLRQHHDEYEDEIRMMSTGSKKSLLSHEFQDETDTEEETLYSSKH

Target	log2 fold change (bafetinib)	log2 fold change [1]	log2 fold change (nilotinib)	log2 fold change [2]	log2 fold change (dasatinib)	log2 fold change [3]	log2 fold change [4]	log2 fold change [5]	log2 fold change (tipifarnib)	log2 fold change (mubritinib)	log2 fold change [6]	log2 fold change [7]	log2 fold change [8]	log2 fold change [9]	log2 fold change (entinostat)	log2 fold change (vorinostat)	log2 fold change (citarinostat)	log2 fold change (silmitasertib)	log2 fold change [10]	log2 fold change [11]
CLASP2 isoform 3 (UniProt O75122)	0.016	0.058	-0.067	-0.279 (active)	-0.175	-0.188	0.013	0.012	-0.089	0.022	0.018	-0.018	-0.147	-0.036	0.02	0.069	0.09	-0.033	-0.153	-0.055
CPD (UniProt O75976)	-0.07	0.01	-0.007	-0.033	0.026	-0.029	-0.029	0.026	0.055	-0.009	0.002	0.032	-0.101	-0.008	0.016	0.019	0.018	0.032	-0.034	-0.111
COMMD2 (UniProt Q86X83)	0.162	-0.066	-0.132	-0.069	-0.177	0.097	-0.099	0.057	0.025	0.101	-0.007	-0.034	-0.098	0.039	-0.062	0.049	0.011	0.053	0.011	-0.08
CBX5 (UniProt P45973)	-0.019	0.01	0.002	-0.138	-0.069	-0.064	-0.01	-0.02	-0.048	0.062	-0.066	-0.027	-0.025	-0.106	0.025	0.113	0.041	-0.016	-0.073	-0.021
COPS8 (UniProt Q99627)	-0.021	0.025	0.018	-0.008	0.006	0.007	0.107	0.146	-0.017	0.025	0.02	0.038	-0.042	0.043	0.034	0.041	0.056	0.044	-0.077	0.018
CA1 (UniProt P00915)	-0.017	-0.055	-0.004	-0.014	-0.007	0.011	0.029	-0.008	-0.011	0.067	0.01	0.011	-0.013	0.012	-0.011	0.221 (active)	0.074	0.013	-0.014	-0.029
CD53 (UniProt P19397)	0.091	-0.418 (active)	0.069	0.002	0.078	-0.003	0.145	0.125	0.057	0.081	-0.15	0.196	0.133	0.014	-0.044	-0.219	0.013	-0.046	-0.037	-0.12
CDAN1 (UniProt Q8IWY9)	-0.012	-0.014	0.064	-0.195	-0.582 (active)	-0.017	-0.023	0.008	0.011	0.056	-0.033	-0.042	-0.192	-0.091	0.051	0.022	-0.011	0.095	0.036	-0.018
